Results reported in PubChem BioAssay (NCI).
Compounds without any hit were thinned out: in the full panel of roughly 83,000, 20% have a hit.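 Note: values are percent growth. 100 is the growth of untreated cells, values between 100 and 0 indicate rising inhibition; between -100 and 0 indicates cell death.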 Unmarked numbers belong to inactive results. The source made the active and inactive calls. How the source made its calls: active means growth percent below 10; inactive means the rest.

tested on: SK-MEL-28 melanoma; experiment: NCI-60 one-dose screen, 48 h (100 = growth as untreated, 0 = no growth, -100 = all killed); conditions: 10 µM unless noted

Compound | growth
COc1ccc(/C(C)=C(\c2ccc(Cl)cc2)c2ccc(OCCN3CCCCC3)cc2)cc1 | 20.1%
CN(C)CCCC1(c2ccc(F)cc2)OCc2cc(-c3ccc4cc[nH]c4c3)ccc21 (centres undefined) | 64.1%
COc1ccc(/C=C/c2ccc3ccccc3n2)c(OC)c1 | 81.7%
CCCCNC(=O)c1cc([N+](=O)[O-])cc(C2CCCCC2)c1O | 34.3%
Cc1ccc(C(=O)c2ccc(CC(=O)N=Nc3c(O)[nH]c4ccc(Br)cc34)n2C)cc1 | 102%
CC1=C(C(=O)Nc2ccccc2)C(c2ccc3c(c2)OCO3)NC(=S)N1 (centres undefined) | 112%
Nc1nc(N)c2c(n1)NC(c1cccc(Nc3ccnc4cc(C(F)(F)F)ccc34)c1)CC(c1ccc(Br)cc1)=N2 (centres undefined) | 73.6%
O=C1c2ccccc2C(=O)c2c1c(C(=O)NCc1ccccc1)c1ccccn21 | 113%
COc1ccc(-c2ccc(-c3ccc(C(=N)N)nc3)s2)cc1Cl | 97.2%
O=C(CI)NC(=O)NC(=O)NCc1ccccc1 | 49.4%
COc1ccc(C2=CC(c3cc(OC)c(OC)c(OC)c3)n3ncnc3N2)cc1 (centres undefined) | 54.3%
Cc1ccc(C(=O)Nc2cccc(C#Cc3cccc4[nH]nc(N)c34)c2)cc1C(F)(F)F | 41.7%
CCOC(=O)c1ccccc1-c1c2ccc(=[N+](C)C)cc-2oc2cc(N(C)C)ccc12 | 32%
NC(=O)c1c(NC(=O)c2cccc(C(F)(F)F)c2)sc2c1CCC(=O)C2 | 20.7%
COc1cccc(C(=O)NNc2nc(Cl)nc(Cl)n2)c1 | 105%
O=C(/C=C/c1ccc(Cl)cc1)c1cccc(OCCCOc2cccc(C(=O)/C=C/c3ccc(Cl)cc3)c2)c1 | 102%
COc1cc(OC)cc(-c2ccc(-c3ccc(C(=N)N)o3)o2)c1 | 87.8%
Fc1cccc(-c2ccc3c(c2)C2(CCNCC2)CN3)c1 | 116%
S=C(c1ccc2c(c1)OCO2)N1CCN(c2cccc(Cl)c2)CC1 | 53.5%
O=C(NCc1cccc(CNC(=O)Nc2nc3ccccc3[nH]2)c1)Nc1nc2ccccc2[nH]1 | -76.9% (active)

Compound | growth
CCOC(=O)c1cnc2c(N=Nc3ccc(OC)cc3)c(N)nn2c1N | 114%
Cc1ccc2nc(NC(=O)CSc3nc(-c4ccccc4)c(C#N)c4nnnn34)sc2c1 | 111%
C#CC#CC#CC#CC#CC#CC#CC#CC[C@@H]1OC[C@@H](COC(=O)O[C@@H](C(=O)O[C@H]2C[C@@]3(O)[C@@H](OC(=O)c4ccccc4)[C@@H]4[C@]5(OC(C)=O)CO[C@@H]5C[C@H](O)[C@@]4(C)C(=O)[C@H](OC(C)=O)C(=C2C)C3(C)C)[C@@H](NC(=O)c2ccccc2)c2ccccc2)O1 | 55.4%
COCCn1cc(-c2csc(-c3c[nH]c4ccc(Br)cc34)n2)c2cccnc21 | 52.3%
c1nc2ccc(-c3cc4ccc5[nH]ncc5c4c4c3CCCC4)cc2[nH]1 | 41.7%
O=[N+]([O-])c1ccc(-c2cn3nc(-c4c[nH]c5ccccc45)sc3n2)cc1 | 111%
CN(Cc1cnc2nc(N)nc(N)c2n1)c1ccc(C(=O)NC(CCC(=O)O)C(=O)O)cc1Br (centres undefined) | 50%
COc1ccc(-c2nc3c(N)c(CO)cnc3s2)cc1 | 98.5%
O=C(Cn1nnc2ccccc21)N/N=C/c1c[nH]c2ccccc12 | 72.5%
N#Cc1cccc(C2C3=C(COC3=O)N(CCO)c3cc4c(cc32)OCO4)c1 (centres undefined) | 55.2%
O=C(/C=C/C12c3ccccc3C(c3ccccc31)C1C(=O)NC(=O)C12)c1ccc(Br)cc1 (centres undefined) | 50.6%
COc1cccc(/C=N/NC(=O)c2ccccc2N2CCCC2)c1O | 72.1%
COc1cc(/C=C/C(=O)c2ccc(-n3cc(CN4CCN(c5cc6c(cc5F)c(=O)c(C(=O)O)cn6C5CC5)CC4)nn3)cc2)ccc1O | 95.8%
C=CN(C(=O)N1CCN(c2cc3c(cc2F)c(=O)c(C(=O)O)cn3C2CC2)CC1)c1nc(-c2ccc(OC)cc2)cs1 | 45.7%
Oc1ccc(/C=C/c2ccc(O)cc2)cc1 | 76.9%
COc1ccc(/C=C/C(c2cc(OC)c(OC)c(OC)c2)n2ccnc2)cc1O (centres undefined) | 58.9%
O=C(N=Nc1c(O)[nH]c2ccccc12)Nc1ccc(F)cc1 | 108%
O=c1ccc(=O)n(-c2nc(-c3ccc([N+](=O)[O-])cc3)cs2)[nH]1 | 105%
Oc1c(CN2CCC(N3CCCCC3)CC2)cc(Cc2cc(CN3CCC(N4CCCCC4)CC3)c(O)c3ncccc23)c2cccnc12 | 31.5%
